Results reported in PubChem BioAssay (NCI).
The panel holds about 83,000 compounds, 20% with a hit somewhere; the sample as a whole holds those more often.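 The endpoint reported here, percent growth, reads 100 for growth as untreated, 0 for no net growth and -100 for all cells dead.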 Active and inactive are the calls of the source. How the source made its calls: active means growth percent below 10; inactive means the rest.

Legend:
Assay in all cases: NCI-60 one-dose screen, 48 h (100 = growth as untreated, 0 = no growth, -100 = all killed)
Conditions in all cases: 10 µM unless noted
HCT-15 colon = system: HCT-15 colon
HT29 colon = system: HT29 colon
SNB-75 CNS = system: SNB-75 CNS
SNB-19 CNS = system: SNB-19 CNS
U251 CNS = system: U251 CNS
PC-3 prostate = system: PC-3 prostate
SK-MEL-5 melanoma = system: SK-MEL-5 melanoma
UACC-62 melanoma = system: UACC-62 melanoma
LOX IMVI melanoma = system: LOX IMVI melanoma
SK-MEL-28 melanoma = system: SK-MEL-28 melanoma

Measured: growth

CCN1C(=O)N(CC)C2C1NN=c1s/c(=C\c3ccc(C(F)(F)F)cc3)c(=O)n12 (stereo not given)
inactive: SNB-75 CNS 15% | SNB-19 CNS 24% | PC-3 prostate 22.6% | UACC-62 melanoma 30.9% | LOX IMVI melanoma 17.4% | SK-MEL-28 melanoma 55.8%
active: HCT-15 colon 9.86% | HT29 colon 1.55% | U251 CNS 6.65% | SK-MEL-5 melanoma 6.27%

N#Cc1nc(-c2ccccc2)oc1S(=O)(=O)N1CCN(c2ccc(F)cc2)CC1
inactive: HCT-15 colon 25.5% | HT29 colon 46% | SNB-75 CNS 96.9% | SNB-19 CNS 87.6% | U251 CNS 82.1% | PC-3 prostate 67.5% | SK-MEL-5 melanoma 86.1% | UACC-62 melanoma 75.6% | LOX IMVI melanoma 15.2% | SK-MEL-28 melanoma 94.7%

CC1(C)OB(O)c2cc(-c3nc4ccc5[nH]ncc5c4c4c3CCCC4)ccc21
active: SK-MEL-5 melanoma -67.9%
inactive: HCT-15 colon 38.2% | HT29 colon 56.3% | SNB-75 CNS 75% | SNB-19 CNS 90.6% | U251 CNS 61.8% | PC-3 prostate 41.3% | UACC-62 melanoma 37.7% | LOX IMVI melanoma 42% | SK-MEL-28 melanoma 87.4%

Cn1cc(-c2csc(-c3cn(CCCN4CCOCC4)c4ccccc34)n2)c2cccnc21
inactive: HCT-15 colon 55.5% | HT29 colon 32.9% | SNB-75 CNS 82.6% | SNB-19 CNS 90.8% | U251 CNS 64.3% | PC-3 prostate 68% | SK-MEL-5 melanoma 64.6% | UACC-62 melanoma 92.5% | LOX IMVI melanoma 79% | SK-MEL-28 melanoma 88.6%

O=C(CCSc1nnc2n(Cc3ccccc3)c(=O)c3c4c(sc3n12)CCCC4)N1CCN(c2ccccc2)CC1
inactive: HCT-15 colon 96.9% | HT29 colon 93.7% | SNB-75 CNS 93.5% | SNB-19 CNS 99.8% | U251 CNS 106% | PC-3 prostate 102% | SK-MEL-5 melanoma 99.9% | UACC-62 melanoma 108% | LOX IMVI melanoma 100% | SK-MEL-28 melanoma 87.4%

COc1ccc(C2=CN3CC=CC3CC2=O)cc1 (stereo not given)
inactive: HCT-15 colon 95.2% | HT29 colon 90.5% | SNB-75 CNS 90.9% | SNB-19 CNS 105% | U251 CNS 94.5% | PC-3 prostate 92.1% | SK-MEL-5 melanoma 100% | UACC-62 melanoma 105% | LOX IMVI melanoma 104% | SK-MEL-28 melanoma 102%

CCN1CCN(CCNc2nccc(-c3c(-c4ccc(F)c(OC)c4)nc4sccn34)n2)S1(=O)=O
inactive: HCT-15 colon 94.6% | HT29 colon 73.1% | SNB-75 CNS 74% | SNB-19 CNS 93% | U251 CNS 76.8% | PC-3 prostate 74.1% | SK-MEL-5 melanoma 41.4% | UACC-62 melanoma 15.5% | LOX IMVI melanoma 40.3% | SK-MEL-28 melanoma 27.2%

C/C=C(/C)n1cnc2c(Nc3ccccn3)nc(Cl)nc21
inactive: HCT-15 colon 103% | HT29 colon 98.1% | SNB-75 CNS 87.9% | SNB-19 CNS 107% | U251 CNS 99.8% | PC-3 prostate 95.3% | SK-MEL-5 melanoma 101% | UACC-62 melanoma 95.8% | LOX IMVI melanoma 95.3% | SK-MEL-28 melanoma 105%

COc1ccc(-c2nc3c(N)c(CO)cnc3s2)cc1
inactive: HCT-15 colon 93.8% | HT29 colon 97.7% | SNB-75 CNS 82.9% | SNB-19 CNS 97.2% | U251 CNS 88.6% | PC-3 prostate 91.8% | SK-MEL-5 melanoma 82.7% | UACC-62 melanoma 92.7% | LOX IMVI melanoma 81.9% | SK-MEL-28 melanoma 98.5%

CCOC(=O)CC1CSC(Nc2ccccc2)=N1 (stereo not given)
inactive: HCT-15 colon 107% | HT29 colon 96.8% | SNB-75 CNS 99.7% | SNB-19 CNS 104% | U251 CNS 99.5% | PC-3 prostate 99.9% | SK-MEL-5 melanoma 103% | UACC-62 melanoma 99.7% | LOX IMVI melanoma 97.3% | SK-MEL-28 melanoma 115%

CNC1=C([N+](=O)[O-])C(c2ccc(OC)cc2)C(C#N)=C(c2cccs2)O1 (stereo not given)
inactive: HCT-15 colon 108% | HT29 colon 118% | SNB-75 CNS 95.5% | SNB-19 CNS 105% | U251 CNS 101% | PC-3 prostate 101% | SK-MEL-5 melanoma 100% | UACC-62 melanoma 101% | LOX IMVI melanoma 95.3% | SK-MEL-28 melanoma 122%

O=S(=O)(NCCNc1nccc(-c2c(-c3ccc(F)c(O)c3)nc3sccn23)n1)c1ccc(F)cc1
active: SK-MEL-5 melanoma -41.5% | UACC-62 melanoma 4.93%
inactive: HCT-15 colon 29.9% | HT29 colon 16.7% | SNB-75 CNS 64.1% | SNB-19 CNS 59.1% | U251 CNS 45.5% | PC-3 prostate 29.9% | LOX IMVI melanoma 16.6% | SK-MEL-28 melanoma 20.5%

O=C(CC(=O)Nc1cccc(C(=O)O)c1)Nc1cccc(C(=O)O)c1
inactive: HCT-15 colon 106% | HT29 colon 97.6% | SNB-75 CNS 73.3% | SNB-19 CNS 102% | U251 CNS 104% | PC-3 prostate 92.5% | SK-MEL-5 melanoma 100% | UACC-62 melanoma 94.6% | LOX IMVI melanoma 103% | SK-MEL-28 melanoma 100%

CN1CCN(C(=S)SCCCCOc2cc(=O)oc3ccccc23)CC1
inactive: HCT-15 colon 88.3% | HT29 colon 78.5% | SNB-75 CNS 93.8% | SNB-19 CNS 94.7% | U251 CNS 87% | PC-3 prostate 72.7% | SK-MEL-5 melanoma 69.5% | UACC-62 melanoma 73.9% | LOX IMVI melanoma 93.9% | SK-MEL-28 melanoma 109%

CCCn1cnc2c(c1=N)C(c1ccc(F)cc1)c1sc3c(F)cccc3c1O2 (stereo not given)
inactive: HCT-15 colon 28% | HT29 colon 63.6% | SNB-75 CNS 26% | SNB-19 CNS 35.4% | U251 CNS 30.8% | PC-3 prostate 50.1% | SK-MEL-5 melanoma 42.2% | UACC-62 melanoma 12.1% | LOX IMVI melanoma 43.4% | SK-MEL-28 melanoma 56%
